Measured values reported in PubChem BioAssay.
For some of these results: Results with a measured potency or affinity are listed apart. The source made the active and inactive calls. Unless noted, the rule behind the calls is not given here.

Key:
[1] = antimalarial activity against Dd2 strain (AID 2302;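 active = growth inhibition above 50% at the single 2 µM test dose, taken to imply half-maximal potency below 2 µM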;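 note: 0% = DMSO untreated growth and 100% = chloroquine plus artemisinin killed control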); conditions: P. falciparum Dd2 in RBCs, LDH growth readout, 72 h; at 2 µM; active compounds read high
[2] = human hepatoma cell viability loss – ATP luminescence, cytotoxicity control for P. falciparum antimalarial project, primary screen (AID 2303;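 active = inhibition above 50%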;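 note: 0% = DMSO wells and 100% = digitonin-killed cells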); conditions: HepG2 viability, 24-48 h, at 10 µM, active compounds read high
[3] = biological target: L-lactate dehydrogenase (Plasmodium falciparum (isolate CDC / Honduras)) (UniProt Q27743); assay: PfLDH activity inhibition – cell lysate, 3D7 strain, counter-screen for P. falciparum growth inhibition project (AID 2304);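 note: 0% = vehicle and 100% = reference inhibitor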; conditions: P. falciparum 3D7 crude extract, LDH APAD/NBT absorbance; at 2 µM; active compounds read high
[4] = inhibition of 3D7 malaria parasite growth – strain 3D7 (AID 2306);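 note: 0% = DMSO wells and 100% = chloroquine plus artemisinin control wells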; conditions: P. falciparum 3D7 erythrocytic growth, LDH absorbance, 72 h; at 2 µM; active compounds read high
[5] = biological target: Calcium-dependent protein kinase 1 (Plasmodium falciparum (isolate 3D7)) (UniProt P62344); assay: PfCDPK1 kinase inhibitors, biochemical, TCAMS library (AID 1159585; cut-off not given, nearly all actives have IC50 up to about 0.98 µM;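 note: inhibitors leave more ATP so luminescence rises with inhibition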); conditions: recombinant PfCDPK1, Kinase-Glo ATP depletion luminescence
[6] = biological target: Plasmodium falciparum protein kinase 6 (PK6, PF3D7_1337100) (UniProt Q8IDW1); assay: PfPK6 kinase inhibitors, biochemical, TCAMS library (AID 1159586); conditions: recombinant PfPK6, Kinase-Glo ATP depletion luminescence
[7] = biological target: Protein kinase 7 (PK7), Plasmodium falciparum 3D7 (PF3D7_0213400) (UniProt Q7YTF7); assay: inhibition of Plasmodium PK7 catalytic activity – biochemical, TCAMS antimalarial set, Kinase-Glo luminescence (AID 1159587); conditions: recombinant PfPK7, Kinase-Glo ATP depletion luminescence
[8] = biological target: Calcium-dependent protein kinase 4 (Plasmodium falciparum (isolate 3D7)) (UniProt Q8IBS5); assay: PfCDPK4 kinase inhibitors, biochemical, TCAMS library (AID 1159588; cut-off not given, nearly all actives have IC50 up to about 0.91 µM); conditions: recombinant PfCDPK4, Kinase-Glo ATP depletion luminescence
Calcium-dependent protein kinase 4 (Plasmodium falciparum (isolate 3D7)), sequence (Q8IBS5 whole entry, looked up): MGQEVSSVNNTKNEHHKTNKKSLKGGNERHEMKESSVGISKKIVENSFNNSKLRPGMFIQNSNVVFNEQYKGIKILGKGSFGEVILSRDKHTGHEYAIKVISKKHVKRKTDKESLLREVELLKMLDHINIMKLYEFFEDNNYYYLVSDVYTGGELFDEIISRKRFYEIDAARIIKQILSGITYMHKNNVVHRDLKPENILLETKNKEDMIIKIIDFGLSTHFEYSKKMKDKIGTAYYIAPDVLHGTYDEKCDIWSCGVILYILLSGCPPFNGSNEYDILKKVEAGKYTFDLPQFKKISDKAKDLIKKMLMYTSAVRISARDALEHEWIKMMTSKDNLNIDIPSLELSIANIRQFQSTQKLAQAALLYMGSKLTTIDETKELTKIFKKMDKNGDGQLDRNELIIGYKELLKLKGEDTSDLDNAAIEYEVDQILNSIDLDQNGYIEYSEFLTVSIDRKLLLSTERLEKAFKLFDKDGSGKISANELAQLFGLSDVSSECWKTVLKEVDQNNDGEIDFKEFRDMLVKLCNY

Calcium-dependent protein kinase 1 (Plasmodium falciparum (isolate 3D7)), sequence (P62344 whole entry, looked up): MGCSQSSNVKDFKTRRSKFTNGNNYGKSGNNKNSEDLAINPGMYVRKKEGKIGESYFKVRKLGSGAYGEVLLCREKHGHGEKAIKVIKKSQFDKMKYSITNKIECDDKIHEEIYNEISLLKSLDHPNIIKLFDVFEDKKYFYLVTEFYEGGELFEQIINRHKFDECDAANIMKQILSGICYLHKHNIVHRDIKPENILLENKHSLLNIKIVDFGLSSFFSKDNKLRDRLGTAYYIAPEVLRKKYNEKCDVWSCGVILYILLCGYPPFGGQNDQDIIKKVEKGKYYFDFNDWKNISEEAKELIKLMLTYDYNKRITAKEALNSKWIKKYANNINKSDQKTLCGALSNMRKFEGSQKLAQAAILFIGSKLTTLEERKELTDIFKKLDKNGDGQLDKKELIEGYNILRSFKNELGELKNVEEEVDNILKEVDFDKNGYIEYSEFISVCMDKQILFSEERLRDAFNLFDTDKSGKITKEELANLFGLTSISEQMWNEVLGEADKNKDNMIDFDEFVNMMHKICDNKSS
L-lactate dehydrogenase (Plasmodium falciparum (isolate CDC / Honduras)), sequence (Q27743 whole entry, looked up): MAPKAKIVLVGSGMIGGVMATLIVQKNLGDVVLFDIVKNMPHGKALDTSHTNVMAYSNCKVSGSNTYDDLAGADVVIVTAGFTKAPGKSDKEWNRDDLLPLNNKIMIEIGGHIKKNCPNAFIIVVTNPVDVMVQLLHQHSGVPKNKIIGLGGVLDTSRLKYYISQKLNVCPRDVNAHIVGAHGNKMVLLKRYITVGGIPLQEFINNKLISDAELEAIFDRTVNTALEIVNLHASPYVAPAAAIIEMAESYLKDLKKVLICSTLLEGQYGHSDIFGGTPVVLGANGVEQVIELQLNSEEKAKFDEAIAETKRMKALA
Protein kinase 7 (PK7), Plasmodium falciparum 3D7 (PF3D7_0213400), sequence (Q7YTF7 1-343): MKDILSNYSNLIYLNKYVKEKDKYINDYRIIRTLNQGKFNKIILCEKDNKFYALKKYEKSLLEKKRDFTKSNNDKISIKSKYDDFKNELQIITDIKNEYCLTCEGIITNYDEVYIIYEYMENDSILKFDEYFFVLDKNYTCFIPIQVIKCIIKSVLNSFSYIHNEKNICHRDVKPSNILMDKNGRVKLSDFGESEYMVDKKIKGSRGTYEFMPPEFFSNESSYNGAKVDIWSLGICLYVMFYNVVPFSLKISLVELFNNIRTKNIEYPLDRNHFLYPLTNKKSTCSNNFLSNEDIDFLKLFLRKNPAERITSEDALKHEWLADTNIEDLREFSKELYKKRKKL
Plasmodium falciparum protein kinase 6 (PK6, PF3D7_1337100), sequence (Q8IDW1 1-305): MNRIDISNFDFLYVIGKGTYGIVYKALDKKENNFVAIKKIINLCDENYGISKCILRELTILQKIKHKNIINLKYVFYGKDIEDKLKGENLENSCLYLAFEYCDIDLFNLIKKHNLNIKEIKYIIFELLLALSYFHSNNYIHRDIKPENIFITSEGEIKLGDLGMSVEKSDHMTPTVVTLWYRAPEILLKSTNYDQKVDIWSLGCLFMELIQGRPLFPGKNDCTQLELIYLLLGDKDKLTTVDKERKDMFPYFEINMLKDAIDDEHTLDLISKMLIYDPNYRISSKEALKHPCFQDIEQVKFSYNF

CCCCCCCN1CCC(CC(=O)Nc2ccnc3ccc(OC)cc23)CC1
active: growth inhibition [1] 52% | growth inhibition [4] 97%
inactive: inhibition [2] 15% | inhibition [3] -2% | outcome [5] | outcome [6] | outcome [7] | outcome [8]

O=C(Nc1ccc(-c2ccc(-c3nc4ccccc4[nH]3)cc2)cc1)Nc1ccc(Cl)c(Cl)c1
active: growth inhibition [1] 100% | inhibition [2] 68% | growth inhibition [4] 102%
inactive: inhibition [3] 4% | outcome [5] | outcome [6] | outcome [7] | outcome [8]

Fc1ccccc1C=NNc1ccnc2ccc(C(F)(F)F)cc12
active: growth inhibition [1] 61% | growth inhibition [4] 100%
inactive: inhibition [2] 5% | inhibition [3] 3% | outcome [5] | outcome [6] | outcome [7] | outcome [8]

C[C@@H]1CN(c2cnn(Cc3ccc(NC(=O)Nc4ccc(-c5ccccc5)cc4)cc3)c(=O)c2Cl)C[C@H](C)N1
inactive: growth inhibition [1] 46% | inhibition [3] -3% | outcome [5] | outcome [6] | outcome [7] | outcome [8]
active: inhibition [2] 82% | growth inhibition [4] 100%

Clc1ccc(-c2nc3ccc(-c4ccc5nc(-c6ccc(Cl)cc6)[nH]c5c4)cc3[nH]2)cc1
active: growth inhibition [1] 99% | inhibition [2] 59% | growth inhibition [4] 101%
inactive: inhibition [3] -5% | outcome [5] | outcome [6] | outcome [7] | outcome [8]

Cc1cc(-c2cnc(N)c(-c3ccc(N4CCN(C)CC4)cc3)c2)cc(C)c1O
active: growth inhibition [1] 99% | growth inhibition [4] 101%
inactive: inhibition [2] 3% | inhibition [3] -5% | outcome [5] | outcome [6] | outcome [7] | outcome [8]

CC(C)NCC(O)COc1ccc(Cc2ccc(OCC(O)CNC(C)C)cc2)cc1 (stereo not given)
inactive: growth inhibition [1] 18% | inhibition [2] -8% | inhibition [3] -5% | outcome [5] | outcome [6] | outcome [7] | outcome [8]
active: growth inhibition [4] 100%

Clc1cc(Br)ccc1-c1ccc(CNCC2CCNCC2)o1
active: inhibition [2] 100% | growth inhibition [4] 96%
inactive: growth inhibition [1] 39% | inhibition [3] 1% | outcome [5] | outcome [6] | outcome [7] | outcome [8]

COc1ccc2nccc([C@@H](O)CN3CC[C@H](NCc4nc5c(cc4Cl)OCC(=O)N5)[C@H](F)C3)c2c1
inactive: growth inhibition [1] 29% | inhibition [2] 4% | inhibition [3] 4% | outcome [5] | outcome [6] | outcome [7] | outcome [8]
active: growth inhibition [4] 84%

CCOC(=O)c1cnc2c(OC)cc(OC)c(Cl)c2c1Nc1cccc(C)c1C
inactive: inhibition [2] 5% | inhibition [3] 0% | outcome [5] | outcome [6] | outcome [7] | outcome [8]
active: growth inhibition [1] 99% | growth inhibition [4] 102%

O=C(Nc1cccc(-c2ccc(-c3nc4ccccc4[nH]3)cc2)c1)Nc1ccc(F)c(F)c1F
inactive: growth inhibition [1] 38% | inhibition [2] 45% | inhibition [3] 5% | outcome [5] | outcome [6] | outcome [7] | outcome [8]
active: growth inhibition [4] 100%

COc1ccc(Nc2nccc(N3CCC(NC(=O)c4cccc(C#N)c4)C3)n2)cc1 (stereo not given)
active: growth inhibition [1] 93% | growth inhibition [4] 92%
inactive: inhibition [2] 6% | inhibition [3] -3% | outcome [5] | outcome [6] | outcome [7] | outcome [8]

CCC(=O)Nc1ccc(Nc2nc(C)cc(N3CCCC3)n2)cc1
inactive: growth inhibition [1] 2% | inhibition [2] 34% | inhibition [3] -2% | outcome [5] | outcome [6] | outcome [7] | outcome [8]
active: growth inhibition [4] 91%

COc1ccc2ncc(F)c(NC(=O)C3CCC(NCc4cc5cc(F)cc(F)c5[nH]4)CC3)c2n1 (stereo not given)
inactive: growth inhibition [1] 15% | inhibition [2] 18% | inhibition [3] 2% | outcome [5] | outcome [6] | outcome [7] | outcome [8]
active: growth inhibition [4] 95%

CC1(C)N=C(N)N=C(N)N1c1ccc(I)cc1
active: growth inhibition [4] 92%
inactive: growth inhibition [1] 1% | inhibition [2] 16% | inhibition [3] 1% | outcome [5] | outcome [6] | outcome [7] | outcome [8]

O=S(=O)(Nc1cccc(CCN2CCCCC2CCN2CCCC2)c1)c1ccc(Oc2ccccc2)cc1 (stereo not given)
inactive: growth inhibition [1] 1% | inhibition [3] -2% | outcome [5] | outcome [6] | outcome [7] | outcome [8]
active: inhibition [2] 52% | growth inhibition [4] 94%

CCCCCCN1CCC(NCc2cccc([N+](=O)[O-])c2)CC1
inactive: growth inhibition [1] 16% | inhibition [2] -2% | inhibition [3] 0% | outcome [5] | outcome [6] | outcome [7] | outcome [8]
active: growth inhibition [4] 100%

CCOC(=O)c1ccc(NC(=O)Nc2ccc(Cn3ncc(N4CCCNCC4)c(Cl)c3=O)cc2)cc1
active: growth inhibition [1] 58% | growth inhibition [4] 88%
inactive: inhibition [2] 2% | inhibition [3] 2% | outcome [5] | outcome [6] | outcome [7] | outcome [8]

Cc1ccccc1C1CCN(C2CCC(NC(=O)C3=Cc4cc(Cl)ccc4OC3)CC2)CC1 (stereo not given)
active: growth inhibition [1] 99% | inhibition [2] 51% | growth inhibition [4] 100%
inactive: inhibition [3] 0% | outcome [5] | outcome [6] | outcome [7] | outcome [8]

O=C(NC1CCCC1)c1cc2c(=O)n3ccccc3nc2nc1NCCc1ccccc1
inactive: inhibition [2] 19% | inhibition [3] 2% | outcome [5] | outcome [6] | outcome [7] | outcome [8]
active: growth inhibition [1] 61% | growth inhibition [4] 101%
